Pf growth 96h – P. falciparum growth inhibition at 96 hour, primary screen for plastid delayed-death inhibitors; P. falciparum luciferase reporter growth, 96 h; Potency, µM (top dose mostly 28.7 µM), inactives show top-dose activity change, negative = inhibition, hits mostly inhibitors; 320,000 tested, 6.9% active; AID 504834; further: potency means the concentration at half of the fitted maximal effect
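Parasite growth measured via integrated firefly luciferase reporter in P. falciparum. Infected erythrocytes at 2% hematocrit, 0.05% parasitemia final were treated 96 hours at 37 C under 5% CO2, and luminescence was read.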
Pf growth 48h – P. falciparum growth inhibition at 48 hours (one generation); P. falciparum luciferase growth in erythrocytes, 48 h; Potency, µM (series often up to 28.7 µM), for inactives: at the highest dose activity change, negative = inhibition, hits mostly inhibitors; 310,000 tested, 5.9% active; AID 504832; further: potency means the concentration at half of the fitted maximal effect
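Cell-based growth assay: transgenic P. falciparum expressing firefly luciferase, cultured in red cells within RPMI 1640 containing 0.5% w/v Albumax, 24 mM bicarbonate and gentamycin. A drop in luciferase activity indicates inhibition.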
Sm TGR inh – blocks Schistosoma mansoni thioredoxin glutathione reductase; Q962Y6; purified TGR, DTNB reduction, TNB absorbance 405 nm; Potency, µM (doses to about 114 µM), for inactives: at the top dose activity change, negative = inhibition, usual class: inhibitors; 360,000 tested, 3% active; further: potency means the concentration at half of the fitted maximal effect; nearly all actives have a fitted effect of over 60% in size
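TGR 20 nM + NADPH 100 uM (dispensed conc.), cpd preinc 15 min RT; start with NADPH (500 uM addition) then DTNB (15 mM addition). Kinetic TNB absorbance, 405 nm filter. Four-parameter Hill fit across titration.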
Giardia FBPA inh – Giardia lamblia aldolase inhibition; A8B2U2; Potency, µM (top dose mostly 59.6 µM), for inactives: top-dose activity, negative = inhibition, actives largely listed as inhibitors; purified Giardia FBPA; 290,000 tested, 0.71% active; further: potency means the concentration at half of the fitted maximal effect; nearly all actives have a fitted effect of over 55% in size
Target sequence (A8B2U2 whole entry, looked up): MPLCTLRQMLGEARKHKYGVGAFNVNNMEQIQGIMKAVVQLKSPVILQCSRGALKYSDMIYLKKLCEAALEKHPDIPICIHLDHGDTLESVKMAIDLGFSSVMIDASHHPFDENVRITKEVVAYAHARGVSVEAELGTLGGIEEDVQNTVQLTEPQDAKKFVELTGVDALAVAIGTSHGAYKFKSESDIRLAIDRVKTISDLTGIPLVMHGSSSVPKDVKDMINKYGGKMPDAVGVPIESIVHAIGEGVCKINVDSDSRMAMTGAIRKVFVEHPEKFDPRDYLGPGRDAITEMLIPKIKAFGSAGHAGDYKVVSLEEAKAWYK
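40 nM FBPA preincubated 10 min at RT with compound (up to 57.5 uM final), then substrate plus GAPDH/TPI/NAD/arsenate coupling and diaphorase/resazurin added. Fluorescence read after 20 min at RT, 525/598 nm.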
HCMV inh – human cytomegalovirus inhibition; AID 1259415; 410,000 tested, 4.5% active; HFF cells, HCMV-luciferase reporter, 72 h; active compounds read low; activity change, negative = inhibition, % at 57.5 µM; in the data active means activity change below about -60%; inconclusive means no clear call, values can overlap the other calls; inactive means above about -39%
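Cell-based, HFFs, 1000 cells/well, 16 h 37C; cpds in DMSO + HCMV-luc, MOI 1 PFU/cell; 72 h 37C; OneGlo luminescence after 5 min RT; norm. to buffer vs Salinomycin 10uM.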
Active calls of the source: *; ? = inconclusive; . = no result given; [ ] = dose if it differs, or a comment. Hits are enriched below; roughly 14% of the tested compounds scored in any of these assays. Unless noted, the call rests on the fitted dose curve; in most records, active means well fitted curve in the direction sought with a large enough effect; inconclusive means small, poorly fitted or top-dose-only effect, or another doubt; inactive means no such curve, though single readings can be large; an effect the other way counts as inactive or inconclusive. On the % scale 0 is the no-effect control and ±100 the full control effect.

SMILES	Pf growth 96h	Pf growth 48h	Sm TGR inh	Giardia FBPA inh	HCMV inh
O=C1c2ccccc2C(=O)N1Cc1ccco1	?	12%	1%	4%	-9
COc1ccc(-c2csc(N3CCN(c4cc5c(cc4Cl)nc(-c4ccncc4)n5CCOCCO)CC3)n2)cc1	3.7µM*	?	-22%	?	-16
CCc1ccc(NC(=O)CSc2nc3cc(C(=O)OC)ccc3c(=O)n2Cc2ccco2)cc1	-12%	34%	-6%	4%	14
CCc1ccc(-c2nc(SCC(=O)N(CCOC)c3c(N)n(Cc4ccccc4)c(=O)[nH]c3=O)n[nH]2)cc1	34%	16%	-20%	.	-79*
CCOc1ccc(C(c2c(NC(=O)c3ccccc3)sc(C)c2C)N2CCN(C)CC2)cc1 (centres undefined)	12µM*	?	-1%	8%	-2
COc1cc(/C=N/n2nnnc2N)ccc1OC(C)=O	-23%	21%	0%	7%	11
Cc1ccc(-c2nc3c(c(=O)c4ccccc4n3C)c(=O)n2Cc2ccco2)cc1	?	?	32µM*	-8%	-14
COC(=O)C1=C[C@@H](C(=O)OC)[C@@H]2C3=C(C(=O)[C@@]2(C)NC(=O)c2ccccc2)[C@H](C)[C@@H]2C(=O)N(c4ccccc4)C(=O)[C@@H]2[C@@H]3C1	.	.	.	-1%	.
Cn1cc(CN2CCC(n3nccc3NC(=O)c3ccccc3Cl)CC2)c2ccccc21	?	3.3µM*	10%	-5%	-23
O=C(CN1C(=O)NC(Cc2c[nH]c3ccccc23)C1=O)Nc1cccc(S(=O)(=O)N2CCOCC2)c1 (centres undefined)	9.3µM*	?	8%	0%	-8
Cc1ccc2c(CNCCc3ccc(Cl)cc3)c(C(=O)O)n(Cc3ccc(F)cc3)c2c1	.	.	-2%	.	-106*
COc1ccc(NC(=O)CN(c2c(C)cccc2C)S(C)(=O)=O)cc1	-27%	28%	5%	-3%	82
COc1ccc(C2CC(=O)Oc3c(C(CCN4CCOCC4)c4ccc5c(c4)OCO5)c(OC)cc(OC)c32)cc1 (centres undefined)	.	.	.	-12%	.
CC(=O)Nc1ccc(S(=O)(=O)N2CCC(C(=O)O)(c3ccccc3)CC2)cc1	?	15%	-10%	14%	80
CCC(C)Nc1cc(C)c(C#N)c2nc3ccccc3n12 (centres undefined)	-1%	-6%[0.00184 µM]	-6%	-2%	-24
COc1cc([C@@H]2CC=C(C(=O)O)[C@H](c3cccc(Cl)c3)N2S(=O)(=O)c2ccc(C)cc2)cc(OC)c1OC	13µM*	?	-25%	.	-6
Cc1ccc2nc(SCc3nc(-c4ccc(Cl)cc4)no3)[nH]c2c1	.	.	9%	.	-25
COc1ccccc1C1=NOC(COc2ccc3c(C)cc(=O)oc3c2)C1 (centres undefined)	-2%	-5%	20%	0%	-95*
N/C(Cc1ccc([N+](=O)[O-])cc1)=N\OC(=O)COc1ccccc1Cl	-63%	12%	-10%	4%	-102*
COc1ccc(N2CCN(c3nc(NC(C)(C)C)nc(N4CCCCC4)n3)CC2)cc1	.	1.9µM*	-7%	20%	-33
CC(=O)c1c(C)[nH]c(C(=O)OCc2cccc(C)c2)c1C	103%	46%	1%	0%	-16
COc1ccc(CN2C(=O)C(CC(=O)NC3CCCCC3)CC(C(=O)N(C(C)C)C(C)C)=C2C)cc1 (centres undefined)	.	.	.	.	-11
COC(=O)[C@@]1(Cc2ccc(OC)cc2)[C@H]2c3cc(C(=O)N4CCCC4)n(Cc4ccccc4)c3C[C@H]2CN1C(=O)c1ccccc1	.	.	.	.	-23
CSc1ccccc1C(=O)NCCCn1ccnc1	0%	17%	0%	-21%	26
CC(C)(C)OC(=O)NCCCC[C@H](NC(=O)c1[nH]cnc1C(=O)Nc1ccc(CNC(=O)OC(C)(C)C)cc1)C(=O)OC(C)(C)C	3.3µM*	3.3µM*	-4%	-21%	-10
SMILES	Pf growth 96h	Pf growth 48h	Sm TGR inh	Giardia FBPA inh	HCMV inh
O=C(NNc1ncc(C(F)(F)F)cc1Cl)c1ccc(Cl)c(Cl)c1	?	?	-15%	-2%	32
Cc1ccccc1C(=O)Nc1nc(-c2nnn(-c3ccc(C(C)C)cc3)c2C)ns1	.	.	-9%	.	-33
CCN1C(N(C)C)=NC[C@@H]1Cc1ccccc1	52%	-21%	-18%	.	-4
COc1ccccc1NC(=O)CSc1nnc(C)n1CCc1ccccc1	10µM*	?	-7%	-6%	58
O=c1[nH]c(C2CCCN(S(=O)(=O)c3ccccc3)C2)nc2c1nnn2Cc1ccccc1 (centres undefined)	-40%	10µM*	89µM*	1%	-24
CC(=O)Nc1ccc(NC(=O)CSc2nnc(-c3ccc4c(c3)OCO4)o2)cc1	.	.	.	.	0
Cn1nnnc1SCCCNCc1cc(Br)ccc1OCc1ccccc1	.	.	-1%	.	-63*
O=C(CCCn1c(SCc2cc(=O)n3ccccc3n2)nc2ccccc2c1=O)NCC1CCCO1 (centres undefined)	?	-23%	-6%	-15%	-38
CC(=O)c1c(O)c2ccccc2n(Cc2ccccc2)c1=O	13µM*	?	-10%	-14%	147
Cc1ccc(Cn2cccc2C2=NC(C)(C)CO2)cc1	.	.	8%	.	4
CC(C)Nc1ncnc2c1ncn2[C@H]1CN(Cc2ccco2)C[C@@H](CO)O1	.	.	.	.	-25
Cc1nn2c(=O)cc(COC(=O)c3cccc(NC(=O)COc4ccc(C)c(C)c4)c3)nc2s1	.	.	25%	.	-62*
c1ccc(-n2nnc3ccccc32)cc1	42%	34%	3%	27%	?
CCCCn1c(CN2CCN(c3cccc(Cl)c3)CC2)nc2c1c(=O)[nH]c(=O)n2C	35%	?	-24%	0%	-1
COc1cc(C(=S)N2CCOCC2)ccc1OC(=O)c1cccc(C)c1	15%	11%	8%	-1%	16
COC(=O)[C@@]1(Cc2ccc(F)cc2)[C@H]2c3cc(C(=O)N4CCCC4)n(CCc4ccc(O)c(O)c4)c3C[C@H]2CN1C(=O)c1ccccc1	5.9µM*	?	?	-30%	.
Cc1nn(-c2ccccc2)c(Cl)c1CN(C(=O)CCl)c1cccc2ccccc12	?	3.7µM*	?	-6%	-99*
O=C(O)CCc1ccc(-c2ccc(Br)cc2)n1Cc1ccco1	10%	5%	50µM*	23%	1
O=C(O)c1ccccc1/C=N/N1CCN(C2c3ccccc3-c3ccccc32)CC1	-26%[1.15 µM]	?	1%	10%	-32
Cc1cc(NC(=O)C(C)SCC(=O)Nc2ccccc2C(C)(C)C)no1 (centres undefined)	15µM*	13µM*	-4%	.	?
CC(C)C(=O)NC(NC(=O)C(C)C)c1ccc([N+](=O)[O-])cc1	12%	9%	0%	5%	3
Cc1cc(C)c(S(=O)(=O)N2CCOC2CNC(=O)C(=O)NCCCN2CCOCC2)c(C)c1 (centres undefined)	?	20%	?	.	?
CCOc1ccc(N(CC(=O)Nc2ccccc2C(=O)NCc2ccco2)S(C)(=O)=O)cc1	.	10%	3%	-7%	-17
CCC(C)n1c(SCC(=O)Nc2cc(C(C)(C)C)nn2-c2ccccc2)nc2ccccc2c1=O (centres undefined)	5.9µM*	10µM*	0%	-6%	-23
C=CCn1cc(C(=O)NCCOC)c(=O)c2cc(S(=O)(=O)N(CC)CC)ccc21	.	-19%	1%	3%	-12
CC1Nc2ccccc2C(=O)N1NC(=O)c1ccc(Br)cc1 (centres undefined)	8.3µM*	29%	-15%	7%	77
O=C(CSc1nc2cc(S(=O)(=O)N3CCOCC3)ccc2o1)NC1CCCc2ccccc21 (centres undefined)	?	9.3µM*	3%	4%	-19
